Counter-ions that a name gives are not always drawn. ± gives the standard deviation of the averaged measurements.
tested on: E. coli TESEC Mtb DapB; assay: growth (OD600 after 10 h); higher = more growth (less inhibition); conditions: arabinose induction (level): High; compound 0.1 mM; raw OD600 reference: median of DMSO wells […], cell-free background 0.041
Protocol: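 TESEC E. coli strains in which the native enzyme is deleted and replaced by arabinose-inducible Mtb Asd, DapB, CysH or TrpD, each grown in its selective medium. Strains were screened against the Prestwick library at 0.1 mM and 1% DMSO in 384-well format at low and high arabinose induction. Growth is read as OD600 after 10 h in triplicate.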

Row | Compound | growth
1 | CC1=C(/C=C/C(C)=C/C=C/C(C)=C\C(=O)O)C(C)(C)CCC1 [Isotretinoin] | 0.185 ± 0.018
2 | C[C@@H]1NC(=O)NC1=O [Methylhydantoin-5-(L)] | 0.192 ± 0.013
3 | Clc1ccc(COC(Cn2ccnc2)c2ccc(Cl)cc2Cl)cc1 (stereo not given) [Econazole nitrate] | 0.04893 ± 0.00047
4 | Clc1ccc(CO/N=C(\Cn2ccnc2)c2ccc(Cl)cc2Cl)c(Cl)c1 [Oxiconazole Nitrate] | 0.0621 ± 0.0016
5 | C[C@]12CC[C@H]3C(=CCc4cc(O)ccc43)[C@@H]1CCC2=O [Equilin] | 0.174 ± 0.0089
6 | CN(C)CCC=C1c2ccccc2CCc2ccccc21 [Amitryptiline hydrochloride] | 0.195 ± 0.019
7 | Cn1c(=O)c2nc[nH]c2n(C)c1=O [Theophylline monohydrate] | 0.197 ± 0.014
8 | CC/C(=C(/CC)c1ccc(O)cc1)c1ccc(O)cc1 [Diethylstilbestrol] | 0.171 ± 0.013
9 | CC(C)(S)C(N)C(=O)O (racemic) [D,L-Penicillamine] | 0.18 ± 0.023
10 | Cc1nc2n(c(=O)c1CCN1CCC(c3noc4cc(F)ccc34)CC1)CCCC2 [Risperidone] | 0.201 ± 0.024
11 | COC(=O)Nc1nc2cc(C(=O)c3cccs3)ccc2[nH]1 [Nocodazole] | 0.186 ± 0.0079
12 | CC(C)(C)NC[C@H](O)COc1nsnc1N1CCOCC1 [Timolol maleate salt] | 0.206 ± 0.016
13 | O=C1OC(CN2CCOCC2)CN1/N=C/c1ccc([N+](=O)[O-])o1 (stereo not given) [Furaltadone hydrochloride] | 0.0577 ± 0.0081
14 | NS(=O)(=O)c1cc2c(cc1Cl)N=CNS2(=O)=O [Chlorothiazide] | 0.193 ± 0.006
15 | CCOC(=O)[C@H](CCc1ccccc1)N[C@@H](C)C(=O)N1Cc2ccccc2C[C@H]1C(=O)O [Quinapril HCl] | 0.155 ± 0.012
16 | CC(C(=O)O)c1cccc(Oc2ccccc2)c1 (stereo not given) [Fenoprofen calcium salt dihydrate] | 0.205 ± 0.01
17 | Cc1ccc(N(CC2=NCCN2)c2cccc(O)c2)cc1 [Phentolamine hydrochloride] | 0.193 ± 0.019
18 | Cc1oncc1C(=O)Nc1ccc(C(F)(F)F)cc1 [Leflunomide] | 0.226 ± 0.028
19 | CN(CCOc1ccc(NS(C)(=O)=O)cc1)CCc1ccc(NS(C)(=O)=O)cc1 [Dofetilide] | 0.229 ± 0.041
20 | Nc1cc(-c2ccncc2)c[nH]c1=O [Amrinone] | 0.206 ± 0.0051

same assay, conditions: arabinose induction (level): Low; compound 0.1 mM; raw OD600 reference: median of DMSO wells 0.227, cell-free background 0.041

Row | Compound | growth
21 | CC1=C(/C=C/C(C)=C/C=C/C(C)=C\C(=O)O)C(C)(C)CCC1 [Isotretinoin] | 0.195 ± 0.014
22 | C[C@@H]1NC(=O)NC1=O [Methylhydantoin-5-(L)] | 0.245 ± 0.022
23 | Clc1ccc(COC(Cn2ccnc2)c2ccc(Cl)cc2Cl)cc1 (stereo not given) [Econazole nitrate] | 0.0996 ± 0.064
24 | Clc1ccc(CO/N=C(\Cn2ccnc2)c2ccc(Cl)cc2Cl)c(Cl)c1 [Oxiconazole Nitrate] | 0.0618 ± 0.0051
25 | C[C@]12CC[C@H]3C(=CCc4cc(O)ccc43)[C@@H]1CCC2=O [Equilin] | 0.183 ± 0.017
26 | CN(C)CCC=C1c2ccccc2CCc2ccccc21 [Amitryptiline hydrochloride] | 0.232 ± 0.047
27 | Cn1c(=O)c2nc[nH]c2n(C)c1=O [Theophylline monohydrate] | 0.241 ± 0.044
28 | CC/C(=C(/CC)c1ccc(O)cc1)c1ccc(O)cc1 [Diethylstilbestrol] | 0.198 ± 0.012
29 | CC(C)(S)C(N)C(=O)O (racemic) [D,L-Penicillamine] | 0.205 ± 0.024
30 | Cc1nc2n(c(=O)c1CCN1CCC(c3noc4cc(F)ccc34)CC1)CCCC2 [Risperidone] | 0.261 ± 0.019
31 | COC(=O)Nc1nc2cc(C(=O)c3cccs3)ccc2[nH]1 [Nocodazole] | 0.215 ± 0.044
32 | CC(C)(C)NC[C@H](O)COc1nsnc1N1CCOCC1 [Timolol maleate salt] | 0.258 ± 0.018
33 | O=C1OC(CN2CCOCC2)CN1/N=C/c1ccc([N+](=O)[O-])o1 (stereo not given) [Furaltadone hydrochloride] | 0.0529 ± 0.00068
34 | NS(=O)(=O)c1cc2c(cc1Cl)N=CNS2(=O)=O [Chlorothiazide] | 0.239 ± 0.024
35 | CCOC(=O)[C@H](CCc1ccccc1)N[C@@H](C)C(=O)N1Cc2ccccc2C[C@H]1C(=O)O [Quinapril HCl] | 0.165 ± 0.0056
36 | CC(C(=O)O)c1cccc(Oc2ccccc2)c1 (stereo not given) [Fenoprofen calcium salt dihydrate] | 0.192 ± 0.014
37 | Cc1ccc(N(CC2=NCCN2)c2cccc(O)c2)cc1 [Phentolamine hydrochloride] | 0.252 ± 0.024
38 | Cc1oncc1C(=O)Nc1ccc(C(F)(F)F)cc1 [Leflunomide] | 0.255 ± 0.034
39 | CN(CCOc1ccc(NS(C)(=O)=O)cc1)CCc1ccc(NS(C)(=O)=O)cc1 [Dofetilide] | 0.241 ± 0.032
40 | Nc1cc(-c2ccncc2)c[nH]c1=O [Amrinone] | 0.271 ± 0.011
